Results on 117 sequences are retold here after the supplement of paper PMC5499739.

Whole data set: some 16,000 sequences, median “Z-score” near -0.37, cut for the highest 2% near 3.2. Only a selection was taken, and the highest values are over-represented in it overall.

For the assay, the system named is RBM10 RRM1-ZnF (GST-tagged construct). Briefly: RNAcompete 7-mer binding Z-score; higher = stronger binding preference. The method, then: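 RNAcompete: 20 pmol GST-tagged RBM10 RNA-binding constructs were incubated with a designed RNA pool of about 241,000 sequences up to 41 nt (1.5 nmol) on glutathione beads for 30 min at 4 °C and washed. Bound RNAs were identified by microarray hybridisation. Each RNA 7-mer is scored by a one-sided Z-score of its enrichment, computed over probes that contain the 7-mer within longer pool sequences.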
As for AUGGUAG, the “RNAcompete 7-mer binding Z-score” value was determined as 2.74.
Then UGGGGAU, with 3.57.
Then GUCCAUA, with -0.623; and UAGUCGA, with -0.191.
Turning to UAGGGGG, the “RNAcompete 7-mer binding Z-score” value was determined as 3.97.
With CGUAUUU, the “RNAcompete 7-mer binding Z-score” value is -0.769.
The figure for GAGGAGG is 2.97; for UAUAAUA it is -0.412.
The figure for UGGGUGC is 2.92.
Then UGUUUCU, with -0.418.
On to UGCGGGC, for which the “RNAcompete 7-mer binding Z-score” value came out at 1.13.
Then UGGGAGU, with 2.27; and GUGGGAA, with 3.62; and AGUGCCG, with -0.11.
Then GGGCAUA, with 1.66; and AGAAGGG, with 3.86.
Turning to CUACAUG, the “RNAcompete 7-mer binding Z-score” value came to -0.591.
In the case of GGAUAGA, the “RNAcompete 7-mer binding Z-score” value is 2.61.
The figure for UGCGAUA is -0.223.
GUAUCUC: the “RNAcompete 7-mer binding Z-score” value was determined as -0.594.
Then UAAGGGU, with 3.44; and UGGUUAG, with 2.24; and CCUGAGG, with 0.339.
Then ACUCUAA, with -0.685.
For the sequence UGGGCGC, the “RNAcompete 7-mer binding Z-score” value stood at 1.16.
As to CUACUGA, the “RNAcompete 7-mer binding Z-score” value is -0.659.
In the case of GUAGUUC, the “RNAcompete 7-mer binding Z-score” value worked out at -0.243.
On to GGGGGAC, for which the “RNAcompete 7-mer binding Z-score” value amounted to 2.25.
For AGGGAAU, the “RNAcompete 7-mer binding Z-score” value is 3.05.
For the sequence GCACACU, the “RNAcompete 7-mer binding Z-score” value was determined as -0.295.
Take UUAUACA: the “RNAcompete 7-mer binding Z-score” value came to -0.542.
As to GACCCCU, the “RNAcompete 7-mer binding Z-score” value was determined as -0.704.
Regarding AACUUCC, the “RNAcompete 7-mer binding Z-score” value is -0.919.
With CGUCCCG, the “RNAcompete 7-mer binding Z-score” value turned out to be -0.594.
AAAUGGC: the “RNAcompete 7-mer binding Z-score” value was 1.05.
Then CAGCUCG, with -0.704.
Then UUUGCUC, with -0.867; and GGGAUAA, with 3.48; and AAGAAGG, with 3.54.
On to GUGUUAA, for which the “RNAcompete 7-mer binding Z-score” value worked out at -0.0447.
Then AGAGGGG, with 2.11.
Then CUGAGGG, with 1.81.
The figure for GUGAAGG is 3.74.
With GGCCGAG, the “RNAcompete 7-mer binding Z-score” value was 0.462.
Then GAUAGUC, with -0.279; and UGGAUAG, with 2.48; and UGUCGUA, with -0.311.
Then AGCAUGA, with -0.119; and GGAGGGC, with 3.13; and UCAUUAA, with -0.509.
The figure for AAGACUC is -0.561; for UGGGGUA it is 3.56; for GGGAGAU it is 2.7.
Regarding AGUCUAC, the “RNAcompete 7-mer binding Z-score” value was -0.584.
Then AGGAACU, with -0.0155.
Take AGUGGAU: the “RNAcompete 7-mer binding Z-score” value was found to be 2.35.
For the sequence AAAAGGU, the “RNAcompete 7-mer binding Z-score” value was 2.33.
Then AGUGGGG, with 4.49; and AUAGCCU, with -0.724; and GGUAGGA, with 3.4.
For ACAUGGA, the “RNAcompete 7-mer binding Z-score” value is 1.7.
Then CAGGGGG, with 2.94; and AACGGCA, with 0.42.
On to AGAGGGU, for which the “RNAcompete 7-mer binding Z-score” value is 2.22.
For CGGUAAG, the “RNAcompete 7-mer binding Z-score” value is 1.26.
As for UAUGGGG, the “RNAcompete 7-mer binding Z-score” value worked out at 3.4.
The figure for UGGGGCA is 3.56; for GGAGGGG it is 4.57; for AACCGCG it is -0.353.
For AUUGGGU, the “RNAcompete 7-mer binding Z-score” value is 2.9.
Then GGGGUGC, with 2.92; and CUUCGGC, with -0.759; and GGGAUGU, with 3.21.
For GUGUGGU, the “RNAcompete 7-mer binding Z-score” value turned out to be 2.39.
As for GCUGAAG, the “RNAcompete 7-mer binding Z-score” value was 0.699.
As to GGGCAGC, the “RNAcompete 7-mer binding Z-score” value is 1.32.
The figure for AACGGAC is 0.413; for CUAAGAA it is -0.331; for GGGUGCG it is 2.96.
Turning to GUUGAGC, the “RNAcompete 7-mer binding Z-score” value was 0.706.
Then CGAGGGG, with 2.86; and UAAUGGG, with 2.84; and GGAAGGC, with 2.63.
Take AGGGUGA: the “RNAcompete 7-mer binding Z-score” value was determined as 4.19.
Then AUGUCCG, with -0.626; and ACGGGGA, with 3.04; and AGGGGCU, with 1.35.
Regarding CGAGGGA, the “RNAcompete 7-mer binding Z-score” value is 2.84.
In the case of GAUAAGG, the “RNAcompete 7-mer binding Z-score” value was found to be 3.91.
As to AGUCGUG, the “RNAcompete 7-mer binding Z-score” value is 0.124.
Turning to AAGGGUC, the “RNAcompete 7-mer binding Z-score” value is 1.72.
Then AGUGGUG, with 2.37; and CCGAAUU, with -0.815; and AGAUGCG, with 0.111.
Then AGAUGGA, with 2.97; and AGGGUGU, with 3.11.
The figure for GUCGCUA is -0.243.
Consider GGGAUAG, for which the “RNAcompete 7-mer binding Z-score” value worked out at 4.
For the sequence GGAGCGG, the “RNAcompete 7-mer binding Z-score” value came out at 4.52.
Then UAAAGGG, with 2.85.
As to AGUUGCU, the “RNAcompete 7-mer binding Z-score” value stood at -0.334.
For ACAGAAG, the “RNAcompete 7-mer binding Z-score” value came to 0.595.
The figure for GUGAGGC is 1.53.
As to AAGGUAG, the “RNAcompete 7-mer binding Z-score” value worked out at 3.69.
The figure for GGGCGGA is 2.86; for AAAGGUU it is 3.12; for GGGUUGA it is 3.8.
ACAGGGA: the “RNAcompete 7-mer binding Z-score” value was found to be 3.
Take UGACUCA: the “RNAcompete 7-mer binding Z-score” value was -0.48.
On to UGUGGGU, for which the “RNAcompete 7-mer binding Z-score” value was found to be 3.46.
As to CAGGGUU, the “RNAcompete 7-mer binding Z-score” value is 2.15.
On to CCGGAGC, for which the “RNAcompete 7-mer binding Z-score” value is 0.0625.
In the case of UCUGCAG, the “RNAcompete 7-mer binding Z-score” value was -0.629.
In the case of GGGUGGU, the “RNAcompete 7-mer binding Z-score” value turned out to be 4.8.
Then CGGCUUG, with -0.324; and GCAAGGA, with 2.4; and UUGGUGU, with 1.51.
